Assay results as given in PubChem BioAssay AID1159580 (chemical genetic matrix, 2015).
Values joined by “and” are separate entries in the source; they are usually repeats but may differ in a detail not shown here. Equal values may be shown once. The whole screen tested about 5,500 compounds, of which about 2,000 (36%) were called active. Not shown: some 18% with an inconclusive outcome. Cut-off read from the data, not from the text of the source: active = normalized growth mostly below about 0.91 (no sharp cut-off); inconclusive = no clear call, values can overlap the other calls; inactive = mostly above about 0.92. This is one part of the list.

Assay: chemical genetic growth profiling, strain panel (AID 1159580);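 note: tested at 20 µM; growth read once vehicle control cultures reached saturation at 30 °C; 1 = growth at the plate median or of vehicle wells; lower values mean less growth of the strain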
Conditions: S. cerevisiae deletion strains, growth OD

Measured: normalized growth

CC(=O)OCC[N+](C)(C)C
active: locus YAL026C, strain drs2, active compounds read low 1.1 [resistant] | locus YDR137W, strain rgp1, active compounds read low 1.55 [resistant] | locus YDR159W, strain sac3, active compounds read low 1.15 [resistant] | locus YDR195W, strain ref2 1.21 [resistant] | locus YLR221C, strain rsa3, active compounds read low 1.1 [resistant] | locus YLR262C, strain YPT6 (second series), active compounds read low 1.27 [resistant] | locus YNL248C, strain rpa49, active compounds read low 1.12 [resistant] | locus YOR144C, strain elg1, active compounds read low 1.09 [resistant] | locus YOR270C, strain vph1, active compounds read low 0.749 | locus YPL256C, strain CLN2, active compounds read low 1.24 [resistant] | locus YPR141C, strain kar3, active compounds read low 1.09 [resistant]
inactive: locus YAL013W, strain DEP1, active compounds read low 1.01 | locus YAL021C, strain ccr4, active compounds read low 1.03 | locus YAL030W, strain snc1, active compounds read low 1.02 | locus YBL061C, strain skt5, active compounds read low 1.03 | locus YBR009C, strain hhf1, active compounds read low 1.08 | locus YBR021W, strain FUR4, active compounds read low 1.06 | locus YBR023C, strain chs3, active compounds read low 1.05 | locus YBR171W, strain sec66, active compounds read low 0.999 | locus YBR229C, strain ROT2, active compounds read low 1.01 | locus YBR231C, strain swc5, active compounds read low 1.03 | locus YBR279W, strain paf1, active compounds read low 1.04 | locus YCL011C, strain gbp2, active compounds read low 1.07 | locus YCL016C, strain dcc1, active compounds read low 1.05 | locus YCL029C, strain bik1, active compounds read low 1.04 | locus YCL069W, strain vba3, active compounds read low 1.03 | locus YCR088W, strain abp1, active compounds read low 1.02 | locus YDL005C, strain med2, active compounds read low 1 | locus YDL035C, strain GPR1, active compounds read low 0.961 | locus YDL040C, strain nat1, active compounds read low 1.02 | locus YDL074C, strain BRE1, active compounds read low 0.965 | locus YDL101C, strain DUN1, active compounds read low 0.985 | locus YDL134C, strain PPH21, active compounds read low 0.986 | locus YDL185W, strain tfp1, active compounds read low 0.969 | locus YDL192W, strain arf1, active compounds read low 1.02 | locus YDR001C, strain nth1, active compounds read low 1.01 | locus YDR069C, strain doa4, active compounds read low 1 | locus YDR101C, strain arx1, active compounds read low 1.07 | locus YDR162C, strain NBP2, active compounds read low 0.948 | locus YDR297W, strain sur2, active compounds read low 1.02 | locus YDR318W, strain mcm21, active compounds read low 1.01 | locus YDR334W, strain swr1, active compounds read low 1.03 | locus YDR335W, strain msn5, active compounds read low 1 | locus YDR388W, active compounds read low 1.02 | locus YDR392W, strain spt3, active compounds read low 1.13 | locus YDR502C, strain sam2, active compounds read low 1.01 | locus YEL003W, strain gim4, active compounds read low 1.01 | locus YEL037C, strain rad23, active compounds read low 1.03 | locus YEL061C, strain CIN8 (second series), active compounds read low 1.03 | locus YEL061C, strain CIN8, active compounds read low 0.993 | locus YER015W, strain faa2, active compounds read low 1.07 | locus YER016W, strain bim1, active compounds read low 1.02 | locus YER110C, active compounds read low 1.01 | locus YER111C, strain swi4, active compounds read low 1.02 | locus YER155C, strain BEM2 (second series), active compounds read low 1.11 | locus YER155C, strain BEM2, active compounds read low 1.02 | locus YER167W, strain BCK2, active compounds read low 1.01 | locus YFR010W, strain ubp6, active compounds read low 1.01 | locus YGL078C, strain dbp3, active compounds read low 1.03 | locus YGL086W, strain mad1, active compounds read low 1.01 | locus YGL167C, strain pmr1, active compounds read low 1.01 | locus YGL173C, strain kem1, active compounds read low 1.02 | locus YGL227W, strain vid30, active compounds read low 1.02 | locus YGL240W, strain doc1, active compounds read low 1.11 | locus YGL248W, strain PDE1, active compounds read low 0.99 | locus YGL253W, strain hxk2, active compounds read low 1.03 | locus YGR135W, strain pre9, active compounds read low 0.996 | locus YGR252W, strain gcn5, active compounds read low 0.943 | locus YHR013C, strain ard1, active compounds read low 1.11 | locus YHR027C, strain rpn1, active compounds read low 1.02 | locus YHR030C, strain SLT2, active compounds read low 1.01 and 1.08 | locus YHR079C, strain IRE1 (second series), active compounds read low 1.02 | locus YHR079C, strain IRE1, active compounds read low 1.1 | locus YHR094C, strain hxt1, active compounds read low 1.02 | locus YHR129C, strain ARP1, active compounds read low 1.01 | locus YHR142W, strain chs7, active compounds read low 1.1 | locus YHR200W, strain rpn10, active compounds read low 1.02 | locus YIL066C, strain RNR3, active compounds read low 0.988 | locus YIL073C, strain SPO22, active compounds read low 0.973 | locus YIL125W, strain kgd1, active compounds read low 1.03 | locus YIR030C, strain dcg1, active compounds read low 1.06 | locus YJL092W, strain hpr5, active compounds read low 1.02 | locus YJL095W, strain BCK1 (second series), active compounds read low 1.02 | locus YJL095W, strain BCK1, active compounds read low 0.928 and 1.07 | locus YJL115W, strain asf1, active compounds read low 1.03 | locus YJL129C, strain trk1, active compounds read low 1.09 | locus YJL134W, strain LCB3, active compounds read low 1.02 | locus YJL154C, strain vps35, active compounds read low 1.03 | locus YJL164C, strain tpk1, active compounds read low 1.05 | locus YJL166W, strain qcr8, active compounds read low 1.04 | locus YJL168C, strain set2, active compounds read low 1.03 | locus YJL187C, strain SWE1 (second series), active compounds read low 0.951 | locus YJL187C, strain SWE1, active compounds read low 1.02 | locus YJR043C, strain POL32, active compounds read low 0.994 | locus YJR066W, strain TOR1, active compounds read low 1.03 | locus YJR075W, strain HOC1, active compounds read low 0.978 | locus YKL009W, strain mrt4, active compounds read low 0.945 | locus YKL068W, active compounds read low 1.01 | locus YKL085W, strain MDH1 (second series), active compounds read low 1.01 | locus YKL085W, strain MDH1, active compounds read low 1.01 | locus YKL160W, strain elf1, active compounds read low 1.03 | locus YKR001C, strain vps1, active compounds read low 0.975 | locus YKR026C, strain gcn3, active compounds read low 1.03 | locus YKR091W, strain srl3, active compounds read low 1.02 | locus YLL001W, strain dnm1, active compounds read low 1.02 | locus YLL026W, active compounds read low 1.03 | locus YLL041C, strain sdh2, active compounds read low 1.02 | locus YLR027C, strain aat2, active compounds read low 1.02 | locus YLR039C, strain RIC1, active compounds read low 0.756 | locus YLR058C, strain SHM2, active compounds read low 0.972 | locus YLR102C, strain apc9, active compounds read low 1.01 | locus YLR113W, strain HOG1, active compounds read low 1.14 | locus YLR258W, strain gsy2, active compounds read low 1.04 | locus YLR262C, strain YPT6, active compounds read low 0.801 | locus YLR268W, strain sec22, active compounds read low 0.967 | locus YLR320W, strain mms22, active compounds read low 1.1 | locus YLR330W, strain CHS5, active compounds read low 0.998 | locus YLR342W, strain FKS1 (second series), active compounds read low 0.986 | locus YLR342W, strain FKS1, active compounds read low 1.01 | locus YLR357W, strain rsc2, active compounds read low 1.12 | locus YLR370C, strain arc18, active compounds read low 1.03 | locus YLR371W, strain rom2, active compounds read low 1.08 | locus YLR384C, strain iki3, active compounds read low 1.02 | locus YLR418C, strain cdc73, active compounds read low 0.99 | locus YML016C, strain PPZ1, active compounds read low 0.993 | locus YML032C, strain rad52, active compounds read low 0.918 | locus YML120C, strain ndi1, active compounds read low 1.04 | locus YML124C, strain tub3, active compounds read low 1 | locus YMR058W, strain fet3, active compounds read low 1.05 | locus YMR078C, strain ctf18, active compounds read low 1.02 | locus YMR125W, strain sto1, active compounds read low 1.05 | locus YMR129W, active compounds read low 1.02 | locus YMR205C, strain PFK2, active compounds read low 1.08 | locus YMR223W, strain ubp8, active compounds read low 0.978 | locus YMR231W, strain pep5, active compounds read low 0.993 | locus YMR307W, strain GAS1, active compounds read low 1.07 | locus YNL067W, strain RPL9B, active compounds read low 0.961 | locus YNL071W, strain lat1, active compounds read low 1.04 | locus YNL183C, strain NPR1, active compounds read low 1.04 | locus YNL209W, strain ssb2, active compounds read low 1.02 | locus YNL233W, strain BNI4, active compounds read low 0.973 | locus YNL250W, strain rad50, active compounds read low 1.02 | locus YNL271C, strain bni1, active compounds read low 1.01 | locus YNL298W, strain CLA4, active compounds read low 1.01 | locus YNL307C, strain MCK1, active compounds read low 1.03 | locus YNL322C, strain KRE1 (second series), active compounds read low 1.07 | locus YNL322C, strain KRE1, active compounds read low 1.02 | locus YNR049C, strain mso1, active compounds read low 1.01 | locus YNR052C, strain pop2, active compounds read low 1.02 | locus YOL012C, strain htz1 1.26 | locus YOL147C, strain pex11, active compounds read low 1.03 | locus YOR001W, strain rrp6, active compounds read low 0.99 | locus YOR061W, strain CKA2, active compounds read low 0.994 | locus YOR069W, strain VPS5, active compounds read low 1.01 | locus YOR070C, strain gyp1, active compounds read low 1.02 | locus YOR080W, strain dia2, active compounds read low 1.02 | locus YOR083W, strain WHI5, active compounds read low 1.05 | locus YOR106W, strain vam3, active compounds read low 1.08 | locus YOR136W, strain idh2, active compounds read low 1.02 | locus YOR184W, strain ser1, active compounds read low 0.988 | locus YOR231W, strain MKK1, active compounds read low 1.08 | locus YOR265W, strain rbl2, active compounds read low 1.02 | locus YOR290C, strain snf2, active compounds read low 1.06 | locus YOR316C, strain cot1, active compounds read low 1.01 | locus YPL051W, strain arl3, active compounds read low 1.05 | locus YPL055C, strain LGE1, active compounds read low 0.982 | locus YPL078C, strain atp4, active compounds read low 1.04 | locus YPL106C, strain sse1, active compounds read low 1.02 | locus YPL240C, strain hsp82, active compounds read low 1.01 | locus YPL241C, strain CIN2, active compounds read low 1 | locus YPR119W, strain clb2, active compounds read low 1.01 | locus YPR163C, strain tif3, active compounds read low 1.01 | locus YPR167C, strain met16, active compounds read low 1.03 | strain wtn01, active compounds read low 0.996
